Reference: PubChem BioAssay (NCI)
“And” between values parts separate entries of the source, which are not always exact repeats. Identical values can stand only once. The panel holds about 83,000 compounds, 20% with a hit somewhere; the sample as a whole holds those more often.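 Assay: single dose, 48 h. Readout: percent growth (0 = no net growth; negative = cell death). Active: <10.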 The source made the active and inactive calls.

What was measured:
Assay in all cases: NCI-60 one-dose screen, 48 h (100 = growth as untreated, 0 = no growth, -100 = all killed)
OVCAR-8 ovarian = conditions: 10 µM
OVCAR-5 ovarian = conditions: 10 µM unless noted
SK-OV-3 ovarian = conditions: 10 µM unless noted
IGROV1 ovarian = conditions: 10 µM unless noted
HS 578T breast = conditions: 10 µM unless noted
NCI/ADR-RES ovarian = conditions: 10 µM unless noted
T-47D breast = conditions: 10 µM unless noted
BT-549 breast = conditions: 10 µM unless noted
MDA-MB-435 melanoma = conditions: 10 µM unless noted
SW-620 colon = conditions: 10 µM unless noted
MCF7 breast = system: MCF7 breast
HCT-116 colon = conditions: 10 µM unless noted
HCC-2998 colon = conditions: 10 µM unless noted
KM12 colon = conditions: 10 µM unless noted
OVCAR-4 ovarian = conditions: 10 µM unless noted

SMILES	growth (OVCAR-8 ovarian)	growth (OVCAR-5 ovarian)	growth (SK-OV-3 ovarian)	growth (IGROV1 ovarian)	growth (HS 578T breast)	growth (NCI/ADR-RES ovarian)	growth (T-47D breast)	growth (BT-549 breast)	growth (MDA-MB-435 melanoma)	growth (SW-620 colon)	growth (MCF7 breast; 10 µM)	growth (HCT-116 colon)	growth (HCC-2998 colon)	growth (KM12 colon)	growth (OVCAR-4 ovarian)	growth (MCF7 breast; 2.5 µM)	growth (MCF7 breast; 25 µM)	growth (MCF7 breast; 100 µM)
COc1ccc(OC)c(/C=C/[N+](=O)[O-])c1	11.8% (inactive)	20.2% (inactive)	64.7% (inactive)	-4.14% (active)	4.59% (active)	17.7% (inactive)	16.6% (inactive)	-45.5% (active)	7.04% (active)	-38.7% (active)	-1.64% (active)	-81.5% (active)	-82.4% (active)	11.7% (inactive)				
Cc1c(N)nc([C@H](CC(N)=O)NC[C@H](N)C(N)=O)nc1C(=O)N[C@H](C(=O)N[C@H](C)[C@@H](O)[C@H](C)C(=O)N[C@H](C(=O)NCCc1nc(-c2nc(C(=O)NCCC[S+](C)C)cs2)cs1)[C@@H](C)O)C(OC1OC(CO)C(O)C(O)C1OC1OC(CO)C(O)C(OC(N)=O)C1O)c1cnc[nH]1 (stereo partly drawn)		59.5% [2.5 µM] (inactive)	98% [2.5 µM] (inactive)	42.3% [2.5 µM] (inactive)	-2.02% [2.5 µM] (active)	39.3% [2.5 µM] (inactive)	92.2% [2.5 µM] (inactive)	54% [2.5 µM] (inactive)	85.1% [2.5 µM] (inactive)	83.4% [2.5 µM] (inactive)		34.2% [2.5 µM] (inactive)	5.84% [2.5 µM] (active)	80.9% [2.5 µM] (inactive)	104% [2.5 µM] (inactive)	52.9% (inactive)	15.6% (inactive) and 0.932% (active)	
Cc1ccc(C(=O)OC(C(=O)O)C(OC(=O)c2ccc(C)cc2)C(=O)O)cc1 (stereo not drawn) (tested in a mixture with another compound)	61.4% (inactive)	67% (inactive)	69.7% (inactive)	63% (inactive)	40% (inactive)	56.3% (inactive)		17.5% (inactive)	51.3% (inactive)	53.4% (inactive)	14.3% (inactive)	22.1% (inactive)	73% (inactive)	58.9% (inactive)	58.9% (inactive)			
CC1CCC2(NC1)OC1CC3C4CCC5CC(OC6OC(CO)C(OC7OC(CO)C(O)C(OC8OCC(O)C(O)C8O)C7OC7OC(CO)C(O)C(O)C7O)C(O)C6O)CCC5(C)C4CCC3(C)C1C2C (stereo not drawn)																		-86% (active) and -100% (active)
NCCc1ccc(OCc2ccccc2)c(OCc2ccccc2)c1	79.3% (inactive)	105% (inactive)	91.2% (inactive)	75.2% (inactive)	126% (inactive)	87.9% (inactive)	69.2% (inactive)	89.4% (inactive)	88.1% (inactive)	83.7% (inactive)	69.9% (inactive)	61.8% (inactive)	34.6% (inactive)	80.7% (inactive)	86.3% (inactive)			
Oc1cccc2cccnc12	81.9% (inactive) and 101% (inactive) and 105% (inactive)	89.4% (inactive)	107% (inactive) and 97.8% (inactive) and 99.9% (inactive)	120% (inactive) and 118% (inactive) and 104% (inactive)	116% (inactive) and 101% (inactive)	83% (inactive) and 108% (inactive) and 114% (inactive)	29% (inactive) and 95.8% (inactive) and 97.9% (inactive)	106% (inactive) and 113% (inactive) and 101% (inactive)	101% (inactive) and 110% (inactive) and 119% (inactive)	48.2% (inactive) and 100% (inactive) and 103% (inactive)	1.86% (active) and 103% (inactive) and 104% (inactive)	47.6% (inactive) and 108% (inactive) and 113% (inactive)	100% (inactive) and 103% (inactive) and 123% (inactive)	102% (inactive) and 106% (inactive) and 103% (inactive)	60.6% (inactive) and 120% (inactive) and 114% (inactive)			
CC[C@@]1(O)C[C@H](OC2CC(N(C)C)C(O)C(C)O2)c2c(O)c3c(c(O)c2[C@H]1OC1CC(N(C)C)C(O)C(C)O1)C(=O)c1cccc(O)c1C3=O (stereo partly drawn)		-21% (active)	24.2% (inactive)	-71% (active)	-38.5% (active)	-12.7% (active)	1.62% (active)	-61.3% (active)	-86% (active)	-0.489% (active)	-8.26% (active)	-3.79% (active)	-83.6% (active)	-50.3% (active)	-57.2% (active)			
